Our source for the inhibition values is PubChem BioAssay AID372 (MTDP, 2006).

Structures are written as SMILES. Among all 100,000 compounds or so, about 770 (0.77%) were called active. Cut-off read from the data, not from the text of the source: active = inhibition above about 50%; inactive = the rest. For the sample, actives were picked, then their nearest neighbours and some compounds at random.

The assay concerns the target Gag-Pol polyprotein (Human immunodeficiency virus type 1 group M subtype B (isolate HXB2)) (UniProt P04585). The assay is described as follows: RNase H inhibition, HIV 1 Gag Pol polyprotein, FRET biochemical assay, screening (AID 372). The conditions noted are these: HIV-1 RT RNase H, FRET RNA/DNA substrate fluorescence; at 10 µM; active compounds read high.
As for `COc1ccc(S(=O)(=O)N(CC(=O)NCc2ccccc2)Cc2ccccc2)cc1`, the inhibition (usually the percentage by which the read-out fell short of the control) is 10% (inactive).
The value for `CCOc1ccc2nc(SCc3ccc(OC)c(F)c3)sc2c1` was 20% (inactive); that for `O=C(O)C1C2CC=CC2c2cc(Oc3ccccc3)cc3c2N1CC1CC=CC31` (centres undefined) was 40% (inactive).
As to `O=C1NC(=S)NC(=O)C1=Cc1cc(Br)ccc1OCc1cccc2ccccc12`, the inhibition is 32% (inactive).
Take `CCC(C)OC(=O)C1=C(C)NC2=C(C(=O)CC(c3ccc(Cl)cc3)C2)C1c1ccc(OC(C)=O)cc1` (centres undefined): the inhibition is 11% (inactive).
Consider `O=C1NC(=O)N(c2cccc(Br)c2)C(=O)/C1=C/c1cc(Cl)c(O)c(Cl)c1`, for which the inhibition is 10% (inactive).
The value for `C=CCc1cccc2cc(C(=O)NNC(=O)c3ccc(OC)cc3)c(=O)oc12` was 1% (inactive); that for `Cc1nc(-c2ccccc2)sc1C(=O)Nc1ccc(Br)cc1` was 15% (inactive).
Regarding `Cc1cccc(NC(=O)c2cccnc2)c1`, the inhibition was 13% (inactive).
On to `Cc1cc(OCc2nc(-c3ccc(Cl)cc3Cl)no2)ccc1Br`, for which the inhibition is 7% (inactive).
Turning to `CCNC(=O)C(=O)Nc1ccccc1C`, the inhibition is 5% (inactive).
In the case of `O=C(COc1ccc(Cl)cc1)Nc1ncc(S(=O)(=O)c2ccc([N+](=O)[O-])cc2)s1`, the inhibition is 12% (inactive).
With `Brc1cccc(-c2nc(-c3cccnc3)no2)c1`, the inhibition is 28% (inactive).
`Cc1ccc(OCCOc2ccc(Br)cc2/C=C2\SC(=S)NC2=O)c(C)c1`: the inhibition is 46% (inactive).
With `O=[N+]([O-])c1ccc(-c2ccc(/C=N/n3cnnc3)o2)c(Br)c1`, the inhibition is 12% (inactive).
The value for `N#C/C(=C/c1ccc(OCc2ccc(C(=O)O)cc2)cc1)C(=O)Nc1ccccc1` was 0% (inactive).
In the case of `COc1cc(/C=C2\SC(=S)N(CCCCCCCCCCC(=O)O)C2=O)ccc1O`, the inhibition is 23% (inactive).
As for `CCOc1ccc(C(=O)Nc2cccc(-c3nc4cc(C)ccc4o3)c2C)cc1Br`, the inhibition is 11% (inactive).
Take `CCOc1ccccc1OCCCOc1c(C)cc(C)cc1Cl`: the inhibition is 52% (active).
Consider `Cc1ccc([N+](=O)[O-])cc1S(=O)(=O)n1cnc2ccccc21`, for which the inhibition was 22% (inactive).
As for `COc1ccc(C2=CC(=O)C=CC2=O)cc1`, the inhibition is 75% (active).
As for `Cc1ccc(C(=O)NC(=S)Nc2ccc(-c3nc4cc(C)c(C)cc4o3)cc2)cc1`, the inhibition is 10% (inactive).
Turning to `Cc1ccc(-c2nc3ccccc3[nH]2)cc1NC(=O)/C=C\c1ccccc1`, the inhibition is 15% (inactive).
Regarding `O=C(Nc1ccc2oc(-c3ccc(F)cc3)nc2c1)c1ccc2c(c1)OCCO2`, the inhibition is 51% (active).
`O=C1C=CC(=NS(=O)(=O)c2cccc([N+](=O)[O-])c2)C=C1`: the inhibition was 45% (inactive).
For the molecule `COc1cc(/C=C/C(=O)c2c(-c3ccccc3)c3cc(Cl)ccc3[nH]c2=O)cc(Br)c1OC`, the inhibition is 26% (inactive).
On to `O=[N+]([O-])c1ccc2c(c1)C(C#Cc1ccccc1)C1CCCCC1(N1CCOCC1)O2` (centres undefined), for which the inhibition is 57% (active).
Take `O=C(Nc1ccccc1-c1nc2ccccc2[nH]1)c1ccc([N+](=O)[O-])cc1`: the inhibition was 44% (inactive).
As to `CN(c1ccc(C(=O)Nc2cc(Cl)cc(Cl)c2)cc1)S(=O)(=O)c1ccccc1`, the inhibition is 8% (inactive).
Take `O=C(N/N=C/c1ccc(Cl)cc1Cl)c1ccc(O)c(O)c1`: the inhibition is 57% (active).
The value for `Cc1cc(C)c(S(=O)(=O)N2CCCC2=O)c(C)c1` was 0% (inactive).
Turning to `O=c1[nH]c(-c2ccncc2)nc2ccccc12`, the inhibition was 68% (active).
The value for `Cc1cc(OCC(=O)OC(C)C)c2c(-c3ccccc3)cc(=O)oc2c1` was 20% (inactive); that for `Cc1ccc(-c2nc(N/N=C/c3ccccc3O)c3ccccc3n2)cc1` was 20% (inactive); that for `CCOC(=O)C1=C(C)N=c2s/c(=C\c3ccc(-c4ccc(C)c([N+](=O)[O-])c4)o3)c(=O)n2C1c1ccc(OC)cc1` (centres undefined) was 21% (inactive).
The value for `O=C1C(=O)N(c2nc3ccccc3s2)C(c2ccccc2F)/C1=C(/O)c1ccccc1` (centres undefined) was 8% (inactive); that for `COc1ccc(S(=O)(=O)N(CC(=O)NCc2ccc(Cl)cc2)Cc2ccccc2)cc1` was 60% (active); that for `C=C(C)c1cccc(C(C)(C)NC(=O)NCc2ccccn2)c1` was 0% (inactive).
In the case of `CC(=O)Nc1ccc(N=Cc2cccc(C)c2)cc1`, the inhibition is 4% (inactive).
For `CCOc1ccc(/C=C2/SC(NC(C)=O)=NC2=O)cc1`, the inhibition was 0% (inactive).
With `CC(=O)NC(NC(=S)Nc1sc2c(c1C#N)CCCC2)C(Cl)(Cl)Cl` (centres undefined), the inhibition was 20% (inactive).
For the molecule `Cc1cc([N+](=O)[O-])ccc1-c1ccc(/C=C2\C(=O)NC(=O)N(Cc3ccccc3)C2=O)o1`, the inhibition was 60% (active).
Regarding `Oc1ccc(Nc2nc3ccccc3nc2Nc2ccc(O)cc2)cc1`, the inhibition was 12% (inactive).
Turning to `O=S(=O)(Oc1ccc2ccccc2c1)c1cc(Cl)c(Cl)cc1Cl`, the inhibition was 58% (active).
For the molecule `N=C1/C(=C/c2ccc(-c3cc(Cl)ccc3Cl)o2)C(=O)N=C2SC(c3ccccc3)=NN12`, the inhibition was 44% (inactive).
Take `COC(=O)C1=C(C)N(Cc2cccnc2)C(=O)/C1=C\c1ccc(Br)cc1`: the inhibition was 14% (inactive).
The value for `CC(=O)c1cc(C#N)c(SCC(=O)c2ccc(O)c(O)c2)nc1C` was 75% (active); that for `COc1ccc(Cl)cc1S(=O)(=O)Oc1ccc(Cl)cc1` was 39% (inactive); that for `COc1ccc(OC)c(N2C(=O)C(Cl)=C(N3CCCCC3)C2=O)c1` was 14% (inactive).
Regarding `Cc1ccc(C(=O)NC(=S)Nc2ccc(Cl)cc2)cc1C`, the inhibition was 3% (inactive).
`COc1ccc(C(=O)NC(=S)Nc2ccc(Br)cc2)cc1[N+](=O)[O-]`: the inhibition was 0% (inactive).
In the case of `Cc1ccc(-c2nc(N/N=C/c3ccccc3Cl)c3ccccc3n2)cc1`, the inhibition is 58% (active).
For the molecule `COc1ccc(CCC(=O)Nc2sc3c(c2C(N)=O)CCCCCC3)cc1`, the inhibition was 12% (inactive).
The value for `Cc1c(C(=O)O)cccc1-n1c(C)ccc1C` was 58% (active); that for `O=C(Nc1nc(-c2ccc([N+](=O)[O-])cc2)cs1)c1ccc(Cl)cc1` was 32% (inactive).
As to `COc1cc(OC)c(OC)cc1CN1CCN(Cc2ccccn2)CC1`, the inhibition is 5% (inactive).
`Cc1c(Cl)cccc1-c1ccc(/C=N/N=C2\NC(=O)CS2)o1`: the inhibition is 55% (active).
The value for `O=C(NC(=S)Nc1ccc(O)c(-c2nc3ccccc3s2)c1)c1ccc(F)cc1` was 46% (inactive); that for `Cc1cccc(OCC(=O)Nc2cccc(-c3nc4ccccc4s3)c2)c1` was 9% (inactive).
`O=C(Nc1cccc(-c2nc3cc(Cl)ccc3o2)c1)c1cccc(F)c1`: the inhibition was 21% (inactive).
For `O=C(Nc1ccccc1)Nc1nnc(Cc2ccc(Cl)c(Cl)c2)s1`, the inhibition was 16% (inactive).
As for `CCOC(=O)/C=C/COc1ccc2oc(-c3ccccc3)c(C(=O)OCC)c2c1`, the inhibition was 10% (inactive).
Regarding `COc1ccc(/C=N/Nc2nc(Nc3ccc(F)cc3)nc(N3CCCCC3)n2)cc1`, the inhibition was 6% (inactive).
As for `Cc1ccc(Cl)cc1NC(=O)c1ccc(CN(c2ccccc2)S(C)(=O)=O)cc1`, the inhibition is 10% (inactive).
Turning to `Cc1cc(C)c(OCCCCN2CCC(C)CC2)c(C)c1`, the inhibition is 10% (inactive).
For the molecule `CCc1cc(=O)oc2c(C)c(OCc3ccc(Cl)cc3)ccc12`, the inhibition was 5% (inactive).
For `O=C(Nc1ccc(NC(=O)c2ccc(Cl)cc2Cl)c(Cl)c1)c1ccccc1`, the inhibition was 3% (inactive).
The value for `O=C1C2C3C=CC(CC3)C2C(=O)N1/N=C/c1ccc(I)o1` (centres undefined) was 3% (inactive); that for `O=C(Nc1ccc(Cl)cc1)Nc1cc(Cl)cc(Cl)c1` was 6% (inactive).
As for `O=C(Nc1cccc(Cl)c1Cl)c1ccc(-c2cccc(Cl)c2)o1`, the inhibition is 37% (inactive).
The value for `COc1ccc(N2N=C(c3ccc(C)cc3)CC2c2cccs2)cc1` (centres undefined) was 6% (inactive).
Take `CCN(CC)CCOc1c(C)cc(C)cc1Cl`: the inhibition is 52% (active).
The value for `Cc1ccc(/C=C2\SC(=S)N(CCc3ccccc3)C2=O)cc1` was 3% (inactive); that for `O=C1NC(=S)S/C1=C/c1cccc(OCc2ccccc2)c1` was 29% (inactive).
The value for `COCCOC(=O)C1=C(C)NC(=O)NC1c1ccc(C)s1` (centres undefined) was 8% (inactive); that for `COc1cc([N+](=O)[O-])ccc1NC(=O)c1cccc2ccccc12` was 26% (inactive).
In the case of `CC(=O)N1CCN(c2ccc(NC(=O)c3ccc(-c4ccccc4)cc3)cc2)CC1`, the inhibition was 5% (inactive).
`O=C1NC(=S)S/C1=C\c1cc([N+](=O)[O-])ccc1OCCOc1ccccc1Cl`: the inhibition is 55% (active).
The value for `O=C(Nc1ccccc1)c1ccccc1C(=O)OCCCCCc1cccs1` was 1% (inactive); that for `CCOC(=O)C1=C(C)N=c2s/c(=C\c3ccc(-c4ccc(Cl)cc4)o3)c(=O)n2C1c1ccc(OC)cc1OC` (centres undefined) was 51% (active); that for `O=C(Nc1cc(Cl)cc(Cl)c1)c1ccc(-c2ccccc2[N+](=O)[O-])o1` was 59% (active).
Turning to `COc1ccc(-c2cc(C(=O)NCc3ccco3)c3ccccc3n2)cc1`, the inhibition was 14% (inactive).
With `CC(C)(C)c1ccc(S(=O)(=O)N=C2C=CC(=O)C=C2)cc1`, the inhibition was 20% (inactive).
The value for `CC(=O)N/C(=C\c1ccccc1)C(=O)NCC(=O)O` was 6% (inactive); that for `Clc1ccc(C2C=C(c3cccs3)Nc3nnnn32)cc1` (centres undefined) was 3% (inactive); that for `CN(c1ccc(C(=O)N2CCN(c3ccccc3)CC2)cc1)S(=O)(=O)c1ccccc1` was 6% (inactive).
`Cc1ccc(-c2nc3ccccc3o2)cc1NC(=O)Cc1ccccc1`: the inhibition is 18% (inactive).
The value for `Cc1cc(C)cc(OCCOc2ccc([N+](=O)[O-])cc2/C=C2\SC(=S)NC2=O)c1` was 38% (inactive).
The value for `O=C(Nc1ccc(Cl)c(-c2nc3ncccc3o2)c1)c1ccc(Cl)cc1Cl` was 6% (inactive); that for `O=C1c2ccccc2-c2onc3ccc(Oc4ccccc4)c1c23` was 2% (inactive); that for `Cc1cccc(N2C(=O)NC(=O)/C(=C/c3cccn3-c3ccc([N+](=O)[O-])cc3)C2=O)c1` was 54% (active).
Turning to `Oc1ccccc1/C=N/n1c(-c2ccccc2)n[nH]c1=S`, the inhibition is 11% (inactive).
As for `C=CCN1C(=O)/C(=C/c2ccc(N(C)C)cc2)SC1=S`, the inhibition is 17% (inactive).
As for `Cc1cccc(-n2c(C)cc(/C=N/NC(N)=S)c2C)c1`, the inhibition is 56% (active).
Regarding `CC(C)COc1ccc(C(=O)Nc2ccc3oc(-c4ccncc4)nc3c2)cc1`, the inhibition was 1% (inactive).
With `S=C(Nc1cccc2ccccc12)N1CCN(C(c2ccccc2)c2ccccc2)CC1`, the inhibition is 5% (inactive).
The value for `O=C1CC(NCc2ccc3c(c2)OCO3)C(=O)N1c1ccc(Cl)cc1` (centres undefined) was 8% (inactive); that for `CCOc1ccc(N(CC(=O)NC(C)CC)S(=O)(=O)c2ccc(Br)cc2)cc1` (centres undefined) was 5% (inactive); that for `O=C1c2ccccc2C(=O)c2c(O)c([N+](=O)[O-])cc(O)c21` was 20% (inactive).
The value for `CCc1ccc(NC(=O)C(=O)NCCc2ccc(F)cc2)cc1` was 12% (inactive).
Regarding `Oc1ccc2ccccc2c1CN1CCOCC1`, the inhibition was 7% (inactive).
For `COc1cc(/C=N\Nc2nnc3c(n2)[nH]c2c(C)cccc23)ccc1O`, the inhibition is 11% (inactive).
For the molecule `Cc1ccc(NC(=O)C(C(C)C)N2C(=O)c3ccccc3C2=O)c(C)c1` (centres undefined), the inhibition is 12% (inactive).
As for `CCc1cc(CC)c(/C=N/O)c(CC)c1/C=N/O`, the inhibition was 0% (inactive).
